This note sets out measurements from the antibiotic and cytotoxicity screens of Wong et al. (2023).

Hit rate of the full screen: of about 39,000 compounds, about 3,300 (8.5%) were called active. Only a selection was taken, and actives are over-represented in it overall.

The test system of the assay is HepG2. Nature of the assay: cytotoxicity call (relative viability < 0.9). Particulars: 10 µM.
For the compound `CS(=O)(=O)N1CCCn2c(nc(CNC(=O)CC3CC3)cc2=O)C1`, the cytotoxicity call is “inactive”.
Regarding `CCCCC(O)c1ccccc1` (stereo not given), the cytotoxicity call was “inactive”.
In the case of `C[C@@H]1CCCCO[C@H](CN(C)Cc2ccc(Cl)c(Cl)c2)[C@H](C)CN([C@@H](C)CO)C(=O)c2cc(NC(=O)Cc3ccccc3)ccc2O1`, the cytotoxicity call was “inactive”.
Take `CNC[C@@H]1OCCCC[C@H](C)Oc2ccc(NS(=O)(=O)c3cn(C)cn3)cc2C(=O)N([C@@H](C)CO)C[C@@H]1C`: the cytotoxicity call was “inactive”.
In the case of `CCOC(=O)c1cc2c(c(-c3cccc(Br)c3)n1)[C@@H](CCOC)N([S@](=O)C(C)(C)C)C2` it was “inactive”.
In the case of `C[C@H]1CN([C@@H](C)CO)C(=O)Cc2cc(NC(=O)Nc3ccc(C(F)(F)F)cc3)ccc2O[C@H]1CN(C)Cc1ccc(C(F)(F)F)cc1`, the cytotoxicity call was “active”.
For the compound `CC(C)NC(=O)Nc1ccc2c(c1)C(=O)N([C@@H](C)CO)C[C@H](C)[C@H](CN(C)C(=O)Nc1ccc3c(c1)OCO3)O2`, the cytotoxicity call was “inactive”.
In the case of `COc1ccc(S(=O)(=O)Nc2ccc3c(c2)CC(=O)N([C@H](C)CO)C[C@@H](C)[C@H](CN(C)Cc2ccc(C(=O)O)cc2)O3)cc1`, the cytotoxicity call was “inactive”.
To `C[C@@H]1CN([C@@H](C)CO)C(=O)c2cc(NC(=O)Nc3ccc(C(F)(F)F)cc3)ccc2O[C@H]1CN(C)C(=O)Nc1ccc(C(F)(F)F)cc1` belongs “inactive”; to `C[C@@H]1CCCCO[C@H](CN(C)S(=O)(=O)c2ccccc2)[C@H](C)CN([C@@H](C)CO)C(=O)c2cc(NC(=O)CCC(F)(F)F)ccc2O1`, “inactive”; to `CC1(C)C[C@@](CCN)(Cc2ccccc2)CCO1`, “inactive”.
On to `COCC#Cc1ccc2c(c1)O[C@@H](CN(C)C(=O)C1CCOCC1)[C@@H](C)CN([C@H](C)CO)S2(=O)=O`, for which the cytotoxicity call is “inactive”.
In the case of `NCc1c[nH]nc1-c1ccccc1`, the cytotoxicity call is “inactive”.
As for `C[C@@H]1CN([C@@H](C)CO)C(=O)c2cc(NS(=O)(=O)c3cccs3)ccc2O[C@@H](C)CCCCO[C@H]1CN(C)S(=O)(=O)c1ccc(Cl)cc1`, the cytotoxicity call was “active”.
In the case of `CC1CCC(NC(=O)N(CCCl)[NH2+][O-])CC1` (stereo not given) it was “inactive”; in that of `C[C@@H]1CCCCO[C@@H](CN(C)C(=O)Cc2ccccc2)[C@@H](C)CN([C@@H](C)CO)C(=O)c2cc(NC(=O)Nc3ccc(C(F)(F)F)cc3)ccc2O1`, “inactive”.
To `C[C@H](CO)N1C[C@H](C)[C@H](CN(C)Cc2ccccc2)OCCCC[C@H](C)Oc2ccc(NC(=O)Nc3ccccc3)cc2C1=O` belongs “inactive”; to `C[C@@H]1CN([C@H](C)CO)C(=O)c2cc(NS(=O)(=O)c3ccc(Cl)cc3)ccc2O[C@@H](C)CCCCO[C@H]1CN(C)S(=O)(=O)c1ccc(F)cc1`, “active”; to `C[C@H]1CN([C@@H](C)CO)C(=O)Cc2cc(NS(=O)(=O)c3ccc(Cl)cc3)ccc2O[C@H]1CN(C)Cc1ccc(-c2ccccc2)cc1`, “active”.
In the case of `Cc1noc(C)c1NC(=O)Nc1ccc2c(c1)C(=O)N([C@H](C)CO)C[C@@H](C)[C@H](CN(C)Cc1ccc(Oc3ccccc3)cc1)O2` it was “inactive”; in that of `O=C(C[C@H]1CC[C@H]2[C@@H](COC[C@@H](O)CN2Cc2cc(F)ccc2F)O1)N[C@@H]1CCN(Cc2ccccc2)C1`, “inactive”.
On to `Cc1noc(C)c1NC(=O)N[C@@H]1C=C[C@H](CC(=O)N2CCN(C)CC2)O[C@H]1CO`, for which the cytotoxicity call is “inactive”.
In the case of `O=c1[nH]ncc2ccccc12` it was “inactive”; in that of `C[C@H]1CN([C@@H](C)CO)C(=O)c2cc(NC(=O)Nc3cccc4ccccc34)ccc2O[C@@H]1CN(C)Cc1ccccc1`, “inactive”; in that of `COc1ccccc1S(=O)(=O)N(C)C[C@H]1OCc2cnnn2CCCC(=O)N([C@@H](C)CO)C[C@@H]1C`, “inactive”.
In the case of `C[C@@H]1CN([C@H](C)CO)C(=O)Cc2cc(NC(=O)Nc3ccc(C(F)(F)F)cc3)ccc2O[C@@H]1CN(C)C(=O)Nc1ccc(C(F)(F)F)cc1`, the cytotoxicity call was “active”.
For the compound `Cc1noc(C)c1S(=O)(=O)N(C)C[C@H]1OCCCC[C@@H](C)Oc2ccc(NC(=O)Nc3ccc(F)cc3)cc2C(=O)N([C@H](C)CO)C[C@@H]1C`, the cytotoxicity call is “inactive”.
As to `COc1cccc(NC(=O)N(C)C[C@H]2Oc3ncc(C#Cc4cccnc4)cc3C(=O)N([C@H](C)CO)C[C@H]2C)c1`, the cytotoxicity call is “inactive”.
To `C[C@@H]1CN([C@H](C)CO)C(=O)Cc2cc(NC(=O)CCCCCC(=O)Nc3ccccc3N)ccc2O[C@@H]1CN(C)Cc1ccccc1` belongs “inactive”; to `C[C@@H]1CN([C@H](C)CO)C(=O)c2cc(NS(=O)(=O)c3cn(C)cn3)ccc2O[C@@H](C)CCCCO[C@H]1CN(C)S(=O)(=O)c1cn(C)cn1`, “inactive”.
Consider `NCCCCCCNC(=O)[C@H]1C[C@H]2C(=O)N[C@@H](CCCCN)C(=O)N2[C@H]1c1ccc(O)cc1`, for which the cytotoxicity call was “inactive”.
Consider `CCCN(C)C[C@@H]1Oc2cc(C#Cc3ccccc3OC)ccc2S(=O)(=O)N([C@@H](C)CO)C[C@@H]1C`, for which the cytotoxicity call was “inactive”.
For `C[C@H](CO)N1C[C@H](C)[C@H](CN(C)C(=O)Nc2ccc(C(F)(F)F)cc2)Oc2c(NC(=O)C3CCCCC3)cccc2C1=O`, the cytotoxicity call was “active”.
Take `C[C@@H]1CCCCO[C@@H](CN(C)S(=O)(=O)c2ccc(Cl)cc2)[C@H](C)CN([C@@H](C)CO)C(=O)c2cc(NC(=O)Nc3ccc(C(F)(F)F)cc3)ccc2O1`: the cytotoxicity call is “inactive”.
In the case of `Cc1cc(C)cc(C(=O)N(C)[C@H](Cc2ccc(-c3ccccc3)cc2)C(=O)N[C@@H](Cc2c[nH]c3ccccc23)C(=O)O)c1` it was “inactive”.
In the case of `CCCNC(=O)N(C)C[C@@H]1Oc2cc(C#Cc3ccccn3)ccc2S(=O)(=O)N([C@H](C)CO)C[C@H]1C` it was “inactive”.
To `C[C@@H]1CCCCO[C@@H](CN(C)S(=O)(=O)c2cn(C)cn2)[C@H](C)CN([C@@H](C)CO)C(=O)c2cc(N(C)C)ccc2O1` belongs “inactive”.
Turning to `C[C@@H]1CN([C@@H](C)CO)S(=O)(=O)c2ccc(C#Cc3ccc(F)cc3)cc2O[C@H]1CN(C)C(=O)CN(C)C`, the cytotoxicity call was “inactive”.
To `C[C@H](CO)N1C[C@H](C)[C@@H](CN(C)C(=O)Nc2ccc(C(F)(F)F)cc2)Oc2ccc(NC(=O)Cn3cnnn3)cc2CC1=O` belongs “inactive”.
Take `C[C@H](CO)N1C[C@H](C)[C@H](CN(C)Cc2ccc(-c3ccccc3)cc2)Oc2ccc(NC(=O)CCC(F)(F)F)cc2CC1=O`: the cytotoxicity call was “inactive”.
In the case of `COc1ccc(NC(=O)N(C)C[C@H]2Oc3ccc(NC(=O)C4CC4)cc3CC(=O)N([C@H](C)CO)C[C@@H]2C)cc1` it was “inactive”; in that of `CC(C)NC(=O)Nc1ccc2c(c1)C(=O)N([C@H](C)CO)C[C@H](C)[C@@H](CN(C)C(=O)Nc1cccc3ccccc13)OCCCC[C@H](C)O2`, “inactive”.
On to `C[C@@H]1CCCCO[C@H](CN(C)Cc2ccc(C(=O)Nc3ccccc3N)cc2)[C@@H](C)CN([C@H](C)CO)C(=O)c2cc(NS(=O)(=O)c3cccs3)ccc2O1`, for which the cytotoxicity call is “inactive”.
For the compound `C[C@@H]1CCCCO[C@@H](CN(C)S(=O)(=O)c2cccs2)[C@@H](C)CN([C@@H](C)CO)C(=O)c2cc(NS(=O)(=O)c3ccc(Cl)cc3)ccc2O1`, the cytotoxicity call is “active”.
In the case of `Cc1ccc(S(=O)(=O)Nc2ccc3c(c2)C(=O)N([C@@H](C)CO)C[C@@H](C)[C@H](CN(C)C(=O)Nc2ccc4c(c2)OCO4)OCCCC[C@@H](C)O3)cc1` it was “inactive”; in that of `COc1ccccc1NC(=O)N(C)C[C@H]1Oc2ncc(C#CCN(C)C)cc2C(=O)N([C@H](C)CO)C[C@@H]1C`, “inactive”.
To `C[C@@H]1CN([C@H](C)CO)C(=O)c2cccc(NS(=O)(=O)c3ccc(Cl)cc3)c2O[C@H]1CN(C)Cc1ccc(Cl)c(Cl)c1` belongs “inactive”; to `O=C(CCCCCCC(=O)Nc1ccc([C@H]2C[C@H](c3ccccc3)O[C@H](c3ccc(Oc4ccccc4)cc3)O2)cc1)NO`, “inactive”; to `OC[C@@H]1CCCN1`, “inactive”.
Take `C[C@@H]1CCCCO[C@@H](CN(C)S(=O)(=O)c2ccc(Cl)cc2)[C@@H](C)CN([C@@H](C)CO)C(=O)c2cc(NS(=O)(=O)c3ccc(F)cc3)ccc2O1`: the cytotoxicity call was “active”.
In the case of `C[C@@H]1CN([C@@H](C)CO)C(=O)CCCn2nncc2CO[C@H]1CN(C)C(=O)c1ccc(N2CCN(C)CC2)cc1`, the cytotoxicity call is “inactive”.
Consider `O=C(NCc1nc2ccccc2[nH]1)C1=C[C@H](c2ccc(Br)cc2)C[C@H](OCc2ccc(CO)cc2)O1`, for which the cytotoxicity call was “inactive”.
In the case of `C[C@H]1CCCCO[C@H](CN(C)Cc2ccncc2)[C@@H](C)CN([C@@H](C)CO)C(=O)c2cc(NC(=O)Nc3ccc(C(F)(F)F)cc3)ccc2O1` it was “active”; in that of `Cc1noc(C)c1S(=O)(=O)Nc1cccc2c1O[C@@H](CN(C)S(=O)(=O)c1ccccc1)[C@@H](C)CN([C@@H](C)CO)C2=O`, “inactive”.
In the case of `C[C@@H]1CCCCO[C@H](CN(C)S(=O)(=O)c2ccc(Cl)cc2)[C@H](C)CN([C@H](C)CO)C(=O)c2cc(NC(=O)Cc3ccccc3)ccc2O1` it was “active”; in that of `CN(C)CC(=O)N1[C@H](CO)[C@@H](c2ccc(C3=CCCC3)cc2)C12CN(S(=O)(=O)Cc1ccccc1)C2`, “inactive”.
To `C[C@@H]1CN([C@H](C)CO)C(=O)Cc2cc(NC(=O)C3CCCCC3)ccc2O[C@H]1CN(C)C(=O)Nc1cccc2ccccc12` belongs “inactive”; to `CN(C)C(=O)c1ccc(-c2cccc(-c3nc(C(=O)NC4CCC4)cc4c3[C@H](CCO)N([S@@](=O)C(C)(C)C)C4)c2)cc1`, “inactive”; to `C[C@@H]1CN([C@@H](C)CO)C(=O)c2cc(NC(=O)CCC(F)(F)F)ccc2O[C@@H](C)CCCCO[C@@H]1CN(C)CC1CCCCC1`, “inactive”.
For the compound `C[C@H](CO)N1C[C@H](C)[C@@H](CN(C)C(=O)c2ccccc2)OCCCC[C@H](C)Oc2ccc(NS(=O)(=O)c3ccccc3)cc2C1=O`, the cytotoxicity call is “inactive”.
To `C[C@@H]1CN([C@@H](C)CO)C(=O)c2c(c3ccccc3n2C)-c2ccccc2CO[C@H]1CN(C)Cc1ccc(C(F)(F)F)cc1` belongs “inactive”.
